Experimental data reported in PubChem BioAssay (NCI).
This is part of a sample that, as a whole, favours compounds with a hit. Of some 83,000 tested, about 20% had one in any assay.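 Step 1: grow cells in 96-well plates. Step 2: add test compound at a single concentration. Step 3: incubate 48 h. Step 4: record percent growth.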 Activity calls are given as the source filed them. Rule for the calls: active = growth percent below 10; inactive = the rest.

Columns and labels:
Assay in all cases: NCI-60 one-dose screen, 48 h (100 = growth as untreated, 0 = no growth, -100 = all killed)
Conditions in all cases: 10 µM unless noted
HCT-15 colon = test system: HCT-15 colon
HT29 colon = test system: HT29 colon
SNB-75 CNS = test system: SNB-75 CNS
SNB-19 CNS = test system: SNB-19 CNS
U251 CNS = test system: U251 CNS
PC-3 prostate = test system: PC-3 prostate
SK-MEL-5 melanoma = test system: SK-MEL-5 melanoma
UACC-62 melanoma = test system: UACC-62 melanoma
LOX IMVI melanoma = test system: LOX IMVI melanoma
SK-MEL-28 melanoma = test system: SK-MEL-28 melanoma

Measured: growth

[Ag].[Ag].[NH-]S(=O)(=O)c1ccc(N=Nc2cc(N=Nc3ccc(S([NH-])(=O)=O)cc3)c3c(NC(=O)C(Cl)Cl)cccc3c2OC(=O)C(Cl)Cl)cc1.[c-]1nccs1.[c-]1nccs1
inactive: HCT-15 colon 79% | HT29 colon 76.2% | SNB-75 CNS 51.3% | SNB-19 CNS 80.7% | U251 CNS 75.2% | PC-3 prostate 48.2% | SK-MEL-5 melanoma 35.6% | UACC-62 melanoma 91.8% | LOX IMVI melanoma 78.7% | SK-MEL-28 melanoma 89.1%

O=C(Oc1c(Cl)c(Cl)c(Cl)c(Cl)c1Cl)C1CCCN1C(=O)OCc1ccccc1 (stereo not given)
inactive: HCT-15 colon 15.4% | HT29 colon 89.1% | SNB-75 CNS 36.4% | SNB-19 CNS 26.2% | U251 CNS 18.3% | PC-3 prostate 10.7% | SK-MEL-5 melanoma 76.2% | UACC-62 melanoma 75.2% | LOX IMVI melanoma 64.8% | SK-MEL-28 melanoma 99%

COc1c(B(O)O)cccc1-c1nc2c(F)cc3n[nH]c(C)c3c2c2c1CCCC2
active: SNB-75 CNS -21.6% | UACC-62 melanoma 3.54%
inactive: HCT-15 colon 18.3% | HT29 colon 17% | SNB-19 CNS 18.1% | U251 CNS 13.6% | PC-3 prostate 27.3% | SK-MEL-5 melanoma 20.4% | LOX IMVI melanoma 11.8% | SK-MEL-28 melanoma 25%

O=c1cc(N2CCOCC2)oc2c(-c3ccc4c(c3)OCCO4)csc12
inactive: HCT-15 colon 16.9% | HT29 colon 10.8% | SNB-19 CNS 25.6% | U251 CNS 31.2% | PC-3 prostate 21.8% | LOX IMVI melanoma 10.3% | SK-MEL-28 melanoma 22.3%
active: SNB-75 CNS -16.6% | SK-MEL-5 melanoma -7.05% | UACC-62 melanoma -1.9%

CS(=O)(=O)Nc1cc(-c2cc3ncc(C#N)c(Nc4ccc(Oc5ccccc5)c(Cl)c4)c3s2)cnc1Cl
inactive: HCT-15 colon 37.2% | HT29 colon 57.6% | SNB-75 CNS 39.2% | SNB-19 CNS 62.8% | U251 CNS 44.6% | PC-3 prostate 45.5% | SK-MEL-5 melanoma 52.5% | UACC-62 melanoma 22% | LOX IMVI melanoma 25.9% | SK-MEL-28 melanoma 62.3%

CCN(CC)CCCCCCCNc1cc(OC)cc2c(C)ccnc12
inactive: HCT-15 colon 76.8% | HT29 colon 52.5% | SNB-75 CNS 82.9% | SNB-19 CNS 96.3% | U251 CNS 86% | PC-3 prostate 51.4% | SK-MEL-5 melanoma 85.3% | UACC-62 melanoma 91.3% | LOX IMVI melanoma 56.6% | SK-MEL-28 melanoma 105%

COc1cc(C2CC(c3ccc(Cl)cc3)=NN2C=O)ccc1OS(=O)(=O)c1ccc(C)cc1 (stereo not given)
inactive: HCT-15 colon 89.7% | HT29 colon 99.3% | SNB-75 CNS 91.5% | SNB-19 CNS 86.7% | U251 CNS 91% | PC-3 prostate 94.4% | SK-MEL-5 melanoma 86.3% | UACC-62 melanoma 78.6% | LOX IMVI melanoma 97.2% | SK-MEL-28 melanoma 103%

CCOc1cccc(/C=N/NC(=O)Cc2ccc(Nc3ccnc(C(F)(F)F)c3)cc2)c1O
active: SK-MEL-5 melanoma -36% | UACC-62 melanoma -5.55% | LOX IMVI melanoma 2.43%
inactive: HCT-15 colon 17.3% | HT29 colon 85% | SNB-75 CNS 39.4% | SNB-19 CNS 28% | U251 CNS 20.6% | PC-3 prostate 50% | SK-MEL-28 melanoma 60.6%

O=C(Nc1ccc2[nH]c3ccccc3c2c1)c1ccccc1Cl
inactive: HCT-15 colon 31.7% | SNB-75 CNS 59.1% | SNB-19 CNS 82.9% | U251 CNS 32.6% | PC-3 prostate 54.1% | SK-MEL-5 melanoma 30.3% | UACC-62 melanoma 56.4% | LOX IMVI melanoma 33.9% | SK-MEL-28 melanoma 57.8%
active: HT29 colon 1.78%

COc1ccc2c(c1)CCCC21C(=O)Nc2ccccc21 (stereo not given)
inactive: HCT-15 colon 97.2% | HT29 colon 87.4% | SNB-75 CNS 101% | SNB-19 CNS 105% | U251 CNS 99.3% | PC-3 prostate 104% | SK-MEL-5 melanoma 103% | UACC-62 melanoma 106% | LOX IMVI melanoma 98% | SK-MEL-28 melanoma 111%

CCCCCCCCCCCCCCCc1cc(O)ccc1[N+](=O)[O-]
inactive: HCT-15 colon 73.7% | HT29 colon 107% | SNB-75 CNS 83.1% | SNB-19 CNS 99.9% | U251 CNS 70.1% | PC-3 prostate 59.5% | SK-MEL-5 melanoma 76.1% | UACC-62 melanoma 67.9% | LOX IMVI melanoma 98% | SK-MEL-28 melanoma 102%

C=CCn1c(SCC(=O)Nc2ccc(C(=O)/C=C/c3ccccc3)cc2)nnc1-c1ccc(OC)c(OC)c1
inactive: HCT-15 colon 64.2% | HT29 colon 80.1% | SNB-75 CNS 79.1% | SNB-19 CNS 76.4% | U251 CNS 72.7% | PC-3 prostate 67.8% | SK-MEL-5 melanoma 61.3% | UACC-62 melanoma 72.1% | LOX IMVI melanoma 84.9% | SK-MEL-28 melanoma 97.6%

COc1ccc(C(=O)C(C#N)c2cc(OC)c(OC)c(OC)c2)cc1 (stereo not given)
inactive: HCT-15 colon 102% | HT29 colon 99.2% | SNB-75 CNS 90.7% | SNB-19 CNS 108% | U251 CNS 98.2% | PC-3 prostate 99% | SK-MEL-5 melanoma 102% | UACC-62 melanoma 105% | LOX IMVI melanoma 97.8% | SK-MEL-28 melanoma 104%
